# Laboratory results published in PubChem BioAssay AID588342 (National Center for Advancing Translational Sciences (NCATS), 2011).
# Among all 360,000 compounds or so, about 25,000 (6.9%) were called active. Not shown: some 9% with an inconclusive outcome. Calls follow the shape of the dose curve; as a rule, active = well fitted inhibition curve with a large enough effect; inconclusive = small, poorly fitted or top-dose-only effect; inactive = flat fitted curve, though single readings scatter. For the sample, actives were picked, then their nearest neighbours and some compounds at random.
# Biological target: Luciferin 4-monooxygenase (Photinus pyralis) (UniProt P08659)
# Sequence (P08659 whole entry, looked up): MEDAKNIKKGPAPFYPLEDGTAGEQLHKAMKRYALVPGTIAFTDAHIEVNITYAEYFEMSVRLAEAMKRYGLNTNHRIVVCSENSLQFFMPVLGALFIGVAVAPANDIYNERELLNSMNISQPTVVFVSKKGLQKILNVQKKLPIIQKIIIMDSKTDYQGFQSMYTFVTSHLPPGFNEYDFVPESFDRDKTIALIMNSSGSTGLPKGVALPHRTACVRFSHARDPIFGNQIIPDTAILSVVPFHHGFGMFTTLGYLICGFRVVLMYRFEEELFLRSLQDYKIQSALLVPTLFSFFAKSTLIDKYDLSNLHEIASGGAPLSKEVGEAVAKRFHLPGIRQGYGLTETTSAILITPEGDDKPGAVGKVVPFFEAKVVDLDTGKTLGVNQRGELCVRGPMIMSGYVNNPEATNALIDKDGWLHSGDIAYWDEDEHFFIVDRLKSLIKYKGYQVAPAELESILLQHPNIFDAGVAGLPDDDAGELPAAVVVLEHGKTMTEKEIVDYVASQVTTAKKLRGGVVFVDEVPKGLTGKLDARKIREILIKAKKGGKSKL
# Test: qHTS profiling assay for firefly luciferase inhibitor/activator using purifed enzyme and Km concentrations of substrates (counterscreen for miR-21 project); also: nearly all actives have a fitted effect of over 55% in size;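 as to activity change, negative = inhibition: plate controls were vehicle for no effect and reference inhibitor for full effect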
# Conditions: purified FLuc, luminescence inhibition; series mostly up to 57.5 µM; activity change, negative = inhibition: at the top concentration
# Method in brief: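 Purified P. pyralis luciferase, 10 nM final, with Km-level 10 uM D-luciferin and 10 uM ATP in 50 mM Tris acetate pH 7.5, 10 mM Mg acetate, 0.01% Tween-20, 0.05% BSA; 6-point qHTS titration about 60 µM downward; luminescence read.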
# Potency is read from the fitted curve at half-maximal effect.
SMILES,"activity change, negative = inhibition",Potency
CN(CC(=O)Nc1ccc(Cl)c(C(F)(F)F)c1)C(=O)CCC(=O)c1ccccc1,-12.1% (inactive),–
CCN(CC)C(=O)CS(=O)CC(=O)Nc1cc(OCCOC)c(Cl)cc1Cl (stereo not given),0.36% (inactive),–
COc1cccc(NC(=O)CSC2=Nc3ccccc3C3=NC(CC(=O)NC4CCCCC4)C(=O)N23)c1 (stereo not given),1.39% (inactive),–
COc1ccc(N2CCN(C(=O)CCc3nc(-c4ccc(C)cc4)no3)CC2)cc1,-20% (inactive),–
CC(C)(C)c1ccc(/C=C/C(=O)Nc2ncccn2)cc1,–,4.78 µM (active)
N=C1C(c2nc3ccccc3s2)=C(O)CN1NC(=O)c1ccc([N+](=O)[O-])cc1,–,13.5 µM (active)
Cc1ccc(-c2nnc(Nc3ccc(OCC(N)=O)cc3)c3ccccc23)cc1S(=O)(=O)NCC1CCCO1 (stereo not given),-26.1% (inactive),–
O=C1C2C3C=CC(C3)C2C(=O)N1c1ccc(S(=O)(=O)Nc2nccs2)cc1 (stereo not given),0.747% (inactive),–
O=C(Nc1nc2cc3c(cc2s1)OCCO3)c1cccc(S(=O)(=O)N2CCOCC2)c1,–,7.57 µM (active)
C=CCn1c(SCc2ccc(C(=O)NCCO)cc2)nc2ccccc2c1=O,-0.552% (inactive),–
COc1ccc(S(=O)(=O)NCC2CCCN(C(=O)c3occc3C)C2)cc1 (stereo not given),-1.96% (inactive),–
CCOc1cccc2c1OC1(CCCCC1)N1N=C(c3cccnc3)CC21 (stereo not given),–,19 µM (active)
CCOc1ccc(CNC(=O)c2cc(-c3ccc(Cl)s3)nc3ccccc23)cc1,-1.03% (inactive),–
COC(=O)c1ccc(NS(=O)(=O)c2cc3c4c(c2)C(C)C(=O)N4CCC3)cc1 (stereo not given),-0.997% (inactive),–
NC(CSC12CC3CC(CC(C3)C1)C2)C(=O)O (stereo not given),2.42% (inactive),–
COc1ccc(OC)c(S(=O)(=O)Nc2c(C)nn(C)c2C)c1,6.12% (inactive),–
O=C(COC(=O)c1ccncc1)c1ccccc1,–,23.9 µM (active)
Cc1ccc(S(=O)(=O)NCCSc2ccccc2)cc1[N+](=O)[O-],6.22% (inactive),–
Cc1cc(C(=O)Nc2ccc(C)c(S(=O)(=O)N3CCOCC3)c2)c2ccccc2n1,-0.289% (inactive),–
Cc1cc(C)n(C(=O)c2ccc(S(=O)(=O)N3CCCC3)cc2)n1,-0.0836% (inactive),–
COc1ccc(CCNC(=O)CCc2ccccc2O)cc1OC,3.81% (inactive),–
COc1ccccc1/C=C1\SC(=O)N(CCC(=O)N(C)C2CCS(=O)(=O)C2)C1=O (stereo not given),–,16.9 µM (active)
CC(=O)N1CCN(CC(=O)Nc2ccc(C)c(F)c2)CC1,-0.435% (inactive),–
Brc1cc(Br)c(Oc2cc(Br)c(Br)cc2Br)cc1Br,1.37% (inactive),–

SMILES,"activity change, negative = inhibition",Potency
Cc1cccc(C(C)C)c1NC(=O)C(NS(=O)(=O)c1cccc2nsnc12)c1ccccc1 (stereo not given),-2.84% (inactive),–
CCOc1ccc(N(CC)C(=O)C2CCN(S(=O)(=O)c3cccc4nonc34)CC2)cc1,5.23% (inactive),–
C(=N\n1cnnc1)/c1cccnc1,0.209% (inactive),–
Cc1ccc(-n2cnc3cc(C(=O)NCCC4=CCCCC4)ccc32)cc1Cl,-7.91% (inactive),–
Cn1c(SCC(=O)Nc2nccs2)nnc1-c1cccnc1,2.95% (inactive),–
O=C(COc1ccc(Cl)cc1)Nc1ccc2oc(=O)ccc2c1,0.477% (inactive),–
Cc1ccc(CNC(=O)CSc2c(C)cnc3c2c(=O)n(C)c(=O)n3C)cc1,-0.897% (inactive),–
CCOc1ccc(NC(=O)c2c(NCc3cccc(OC)c3OC)sc3c2CCC3)cc1,2.55% (inactive),–
C/C(=N\NC(=O)c1cccc([N+](=O)[O-])c1)c1cccnc1,0.224% (inactive),–
N/C(=N\OC(=O)CCC1CCCCC1)c1ccccn1,–,0.536 µM (active)
Cc1ccccc1CNC(=O)CCc1cn(Cc2ccccc2C)c2ccccc12,-9.27% (inactive),–
CC(NCC(=O)Nc1ccccc1C(=O)NC1CC1)c1ccccc1Cl (stereo not given),-1.23% (inactive),–
CCCn1nc(NC(=O)C(C)C)c2cc3cc(OC)ccc3nc21,-7.62% (inactive),–
COc1cccc(OCC(O)CNC(=O)c2oc3c(C)c(C)ccc3c2C)c1 (stereo not given),-0.457% (inactive),–
Cc1c(C(=O)Nc2cccc(Cl)c2)cn2c(nc3ccccc32)c1C#N,0.605% (inactive),–
CSc1nc(-c2ccc(F)cc2)nc2c1Cc1c(CO)cnc(C)c1O2,-7.58% (inactive),–
CC(C)C(C)NC(=O)COc1nc2ccccc2nc1N(C)C1CCCCC1 (stereo not given),0.505% (inactive),–
Cc1ccccc1CNC(=O)c1cccc(NC(=O)c2nsc3ccccc23)c1,–,5.36 µM (active)
CC1CN(C(=S)Nc2ccc(Br)cc2Cl)CC(C)O1 (stereo not given),-1.05% (inactive),–
Cc1ccc(OCCSc2nc(C)c(Cc3ccccc3)c(=O)[nH]2)cc1,-5.18% (inactive),–
CCOc1ccc(NC(=O)CN(C)C(=O)CSc2ccccc2)cc1OCC,7.49% (inactive),–
COc1ccc(CCn2cc3c(c2-c2ccc(Br)cc2)c(=O)n(C)c(=O)n3C)cc1OC,-4.89% (inactive),–
Cc1cccc(OCCCC(=O)Nc2sc3c(c2C(N)=O)CCC(C)C3)c1 (stereo not given),-8.63% (inactive),–
O=C(NCc1cccnc1)C(=O)NCC(c1cccnc1)N1CCN(c2ccccc2)CC1 (stereo not given),5.36% (inactive),–

SMILES,"activity change, negative = inhibition",Potency
Cc1c(-c2cccc(NC(=O)C(C)(C)C)c2)nc2ncccn12,-5.1% (inactive),–
NS(=O)(=O)c1ccc(NC(=O)COc2ccc(S(=O)(=O)NC3CCCCC3)cc2)cc1,-1.09% (inactive),–
Cc1cccc(N2CCN(C(=O)c3ccc4c(c3)CCN4S(=O)(=O)c3ccccc3)CC2)c1C,-1.27% (inactive),–
O=C(O)Cc1ccc(NC(=O)c2cccs2)cc1,–,12 µM (active)
CCC(=O)Nc1ccc(C(=O)Nc2cccc(OC)c2)cc1,–,23.9 µM (active)
Cc1c(C(=O)N2CCCC2)oc2c1-c1nn(CC(=O)NCc3ccc(OC(C)C)cc3)cc1CC2,-13.6% (inactive),–
CCc1ccc(NC(=O)Nc2ccncc2)cc1,–,9.53 µM (active)
Oc1c(C(c2ccccc2Cl)N2CCOCC2)sc2nc(-c3ccco3)nn12 (stereo not given),-18.7% (inactive),–
Cc1ccc(CN2CCCn3nc(C(=O)NCc4ccccc4Cl)cc3C2=O)cc1,-10.7% (inactive),–
COc1ccc(-c2nc(CN3CCC(C(=O)NCCN(CC(C)C)CC(C)C)CC3)c(C)o2)cc1OC,-5.23% (inactive),–
CCOC(=O)c1cnc(SCC(=O)Nc2cccc(OC)c2)nc1N,-2.7% (inactive),–
COc1ccc(-c2cc(C(=O)n3cnc4ccccc43)c3ccccc3n2)cc1,–,5.36 µM (active)
Cc1ccccc1C(=O)Nc1ccc(N2CCCCCC2)cc1,–,10.7 µM (active)
O=C(O)CCn1c(Cc2ccccc2)nc2ccccc21,8.23% (inactive),–
Cc1cc(N/N=C\c2ccc(Br)cc2)nc(-n2nc(C)cc2C)n1,-0.864% (inactive),–
CCOc1ccc(-n2c(SCC(N)=O)nnc2-c2ccco2)cc1,-0.757% (inactive),–
CC1CCN(C(=O)COC(=O)c2cc(=O)[nH]c3ccccc23)CC1,–,10.7 µM (active)
CCN(CC)S(=O)(=O)c1ccc(Cl)c(C(=O)NCCN2CCOCC2)c1,-0.0874% (inactive),–
COc1ccc(CNc2nc(-c3ccc(Cl)cc3)nn2S(=O)(=O)c2ccc(C)cc2)cc1,-0.551% (inactive),–
CCc1cnc2c(c1SCC(=O)N1CCC(C)CC1)c(=O)n(C)c(=O)n2C,0.686% (inactive),–
COc1ccc(-c2ocnc2C(=O)Nc2ccc3c(c2)CCC3)cc1,–,7.57 µM (active)
COc1ccccc1OCCCC(=O)Nc1ccc2c(c1)OCCO2,-18.1% (inactive),–
